GDH-TPI counter-1: GDH-TPI coupled enzyme inhibition counter-screen | GDH-TPI coupled enzyme counterscreen, NADH absorbance | AID 588335 | actives 1.2% (n = 360,000) | inhibition, % at 4.8 µM; in the data active = inhibition above about 30%;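 note: 0% = DMSO wells and 100% = wells lacking the enzyme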
Rv3671c protease: inhibits the M. tuberculosis serine protease Rv3671c; P9WHR9; inhibition, % at 5.96 µM; actives 0.048% (n = 320,000); AID 2606; in the data active = inhibition above about 38%;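 note: extracellular domain of Rv3671c used as enzyme; 0% = enzyme with DMSO and 100% = no enzyme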
FBA Mtb inh: inhibits M. tuberculosis FBA enzyme | P9WQA3 | purified M. tuberculosis FBA, fluorescence read-out | inhibition, % at 1 µM | actives 2.3% (n = 360,000) | AID 588726;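 note: 0% = vehicle and 100% = reference inhibitor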
Vc quorum ag: inducers of Vibrio cholerae quorum light production without autoinducers; V. cholerae BH1578 lux reporter, luminescence, 6 h; activation, % at 18.7 µM; actives 0.16% (n = 350,000); AID 588436; in the data active = activation mostly above about 9.7%, no sharp cut-off
Mtb UGM inh: blocks M. tuberculosis UGM enzyme | inhibition, % at 10 µM | AID 504406 | P9WIQ1 | purified UGM, fluorescence polarization probe displacement | actives 0.06% (n = 320,000); in the data active = inhibition above about 10%, passing the limit was not always enough
Target sequence (P9WIQ1 whole entry, looked up): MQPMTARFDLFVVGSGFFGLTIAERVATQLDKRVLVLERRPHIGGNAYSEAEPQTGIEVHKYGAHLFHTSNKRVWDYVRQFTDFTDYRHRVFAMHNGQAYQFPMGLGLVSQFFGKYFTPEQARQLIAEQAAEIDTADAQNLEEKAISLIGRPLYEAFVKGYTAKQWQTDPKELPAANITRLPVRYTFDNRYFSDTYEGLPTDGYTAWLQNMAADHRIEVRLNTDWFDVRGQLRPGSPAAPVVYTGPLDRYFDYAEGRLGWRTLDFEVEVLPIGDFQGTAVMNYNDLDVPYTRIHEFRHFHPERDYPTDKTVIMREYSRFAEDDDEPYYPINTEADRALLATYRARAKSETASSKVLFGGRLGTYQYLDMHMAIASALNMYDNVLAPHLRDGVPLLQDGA
RecA intein inh: inhibitors of M. tuberculosis RecA intein splicing; P9WHJ3; cell-free RecA intein splicing, fluorescence; inhibition, % (no concentration beside the values); actives 0.75% (n = 290,000); AID 2221; in the data active = inhibition above about 30%;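 note: 0% = vehicle wells and 100% = reference inhibitor control wells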
Mtb FBA inh conf: confirmation of M. tuberculosis fructose-bisphosphate aldolase inhibitors. purified M. tuberculosis FBA, fluorescence read-out. shares compounds with FBA Mtb inh. inhibition, % at 1 µM. actives 78% (n = 5,600);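 note: 0% = vehicle wells and 100% = reference inhibitor wells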
GDH-TPI counter-2: counter-screen for M. tuberculosis FBA inhibitors: GDH-TPI coupled enzyme inhibition; shares compounds with FBA Mtb inh; GDH-TPI coupled enzyme counterscreen, fluorescence; inhibition, % at 1 µM; AID 652141; actives 81% (n = 5,600); in the data active = inhibition above about 10%
Starred values were filed as active, the others as inactive; i = inactive; x = not tested or not shown; + = active, no number. Shown are actives, neighbours in structure and some others; about 4.1% of the full set was active somewhere. Cut-off read from the data, not from the text of the source, unless noted: active = inhibition above about 27%; inactive = the rest.

SMILES | GDH-TPI counter-1 | Rv3671c protease | FBA Mtb inh | Vc quorum ag | Mtb UGM inh | RecA intein inh | Mtb FBA inh conf | GDH-TPI counter-2
Nc1ccccc1C(=O)NN=Cc1cccnc1 | x | x | 3 | x | x | x | x | x
Cc1nnc(NC(=O)c2ccc(S(=O)(=O)C(F)F)cc2)s1 | 19 | 5 | 0 | -1 | 0 | x | x | x
N#Cc1ccc(C(=O)N2CCN(c3ncccn3)CC2)cc1 | 4 | -3 | 2 | 1 | 0 | -2 | x | x
CN(C)c1ncccc1-c1nc2ccccc2s1 | 13 | -12 | 30* | -1 | -1 | -9 | 31* | 17*
CCOC(=O)CSc1nc(C)c2cc(OC)ccc2n1 | 7 | -3 | 49* | i | -1 | -1 | 64* | 36*
COc1ccc(/C=C\c2cc(OC)c(OC)cc2CC[N+](C)(C)C)cc1OC | 21 | 1 | 34* | 1 | -2 | 0 | 0 | -3
COc1ccccc1N1CCN(CC(=O)c2c(C)n(C)c3ccccc23)CC1 | 8 | -4 | -4 | -6 | 3 | 0 | x | x
Clc1ccc(-c2nnc(N3CCOCC3)o2)cc1 | -5 | -1 | 40* | i | 0 | -1 | 92* | 56*
O=C1NC2(CCCCC2)C(=O)N1CC(=O)N(Cc1ccccc1)c1ccccc1 | 3 | -6 | 0 | 0 | 2 | 9 | x | x
COc1ccccc1-c1oc2ccccc2c1C#CCCO | 20 | -7 | 65* | -4 | 1 | x | 7 | 4
COc1cc(C#Cc2c(-c3ccccc3)n(C)c3ccccc23)cc(OC)c1 | 8 | -5 | 38* | i | 1 | 8 | 4 | -4
COc1ccc(CNc2oc(-c3ccccc3)nc2C#N)cc1 | 18 | -4 | 92* | 0 | 6 | 7 | 95* | 73*
C=CCOCCn1[nH]c2ccccc2c1=O | 3 | 2 | 47* | i | 0 | x | 130* | 108*
CC(Sc1nnnn1C)C(=O)Nc1ncc(Cl)cc1Cl (stereo unspecified) | 2 | 0 | 2 | 0 | 2 | x | x | x
c1csc(-c2cn3ccc4ccccc4c3n2)c1 | 5 | -6 | 47* | -1 | 5 | -2 | -4 | -2
N#Cc1cc(-c2ccccc2)oc1/N=C/c1ccccc1O | 10 | 6 | 59* | i | 3 | -5 | 45* | 29*
COC(=O)c1ccc(-c2nc3ccc(C)cc3o2)cc1 | 10 | 1 | 32* | i | 0 | x | 147* | 124*
CCN(CC)C(=O)CSc1nnc2c3ccccc3n(C)c2n1 | 10 | -7 | 0 | i | 2 | -1 | x | x
CC(C)N(C(=O)[C@H]1C[C@H](CC(=O)NCC23CC4CC(CC(C4)C2)C3)C(=O)N2CCc3c([nH]c4ccc(Cl)cc34)[C@]12C)C(C)C | 5 | x | -4 | i | x | x | x | x
CCCCn1c(NS(=O)(=O)c2ccccc2)c(C(=O)OCC)c2nc3ccccc3nc21 | 16 | -102 | 53* | i | 2 | i | 194* | 151*
CC1CCN(C(=O)c2cc3c(=O)n4ccccc4nc3s2)CC1 | 15 | 2 | 87* | 0 | 2 | -45 | 132* | 100*
O=C(CNC(=O)c1ccco1)OCC(=O)c1ccc([N+](=O)[O-])cc1 | 6 | 9 | 2 | i | 0 | -4 | x | x
O=c1[nH]c2cc3c(cc2cc1CN(Cc1cccnc1)C(=S)NCc1ccco1)OCO3 | 0 | 0 | 10 | i | 1 | -3 | x | x
O=C(Cc1ccccc1)Nc1nnc(-c2cccs2)s1 | 23 | 6 | 68* | i | -4 | -2 | 106* | 83*
COc1ccccc1-c1coc2c(CN3CCOCC3)c(O)ccc2c1=O | 20 | -6 | 73* | 1 | 0 | -2 | 153* | 124*
SMILES | GDH-TPI counter-1 | Rv3671c protease | FBA Mtb inh | Vc quorum ag | Mtb UGM inh | RecA intein inh | Mtb FBA inh conf | GDH-TPI counter-2
COc1cc(OC)cc(C(=O)Nc2nc3ccc(S(C)(=O)=O)cc3s2)c1 | 30 | -29 | 2 | 2 | 1 | -5 | x | x
CSCC[C@H](NC(=O)COc1ccc(Cl)cc1)C(=O)N1CCC2(CC1)NCCc1[nH]cnc12 | 1 | 10 | 59* | 0 | 0 | -1 | 120* | 111*
CC1CCCCN1Cc1c(O)ccc2c(=O)c(-c3ccccc3)coc12 (stereo unspecified) | 15 | -5 | 66* | i | -1 | -3 | 77* | 57*
CCCCC1OC23CCCCC2C(C#N)(C(=N)O3)C1(C#N)C#N (stereo unspecified) | -11 | 3 | 42* | i | 2 | -270 | -2 | 3
Cc1cc2nn(-c3ccc(Cl)cc3)nc2cc1N | 7 | -10 | 41* | i | -2 | 21 | 111* | 97*
Cc1c(C)n(Cc2ccc(F)cc2)c2ccc(C(=O)NCCN3CCOCC3)cc12 | 0 | 1 | 0 | 0 | 0 | 4 | x | x
COc1ccc2cc(CO)n(C)c2c1 | 6 | 3 | 1 | 1 | -2 | x | x | x
COc1ccc(-c2coc3c(CN4CCCCC4C)c(O)ccc3c2=O)cc1 (stereo unspecified) | -2 | 9 | 78* | i | 1 | -2 | 70* | 46*
Cc1cc(C)c2nc(-c3ccccn3)cc(C(=O)NCc3ccc(S(N)(=O)=O)cc3)c2c1 | 6 | -8 | 50* | 0 | 0 | x | 8 | 0
CCC(=O)N1CCc2cc(S(=O)(=O)CCC(=O)N3CCCC(C)C3)ccc21 (stereo unspecified) | 5 | 10 | 0 | 0 | -1 | -7 | x | x
COc1ccc(C(=O)NCC(c2ccccc2)N2CCCC2)cc1S(=O)(=O)N1CCOCC1 (stereo unspecified) | 5 | -3 | 1 | -8 | 0 | x | x | x
Cc1ccc(S(=O)(=O)c2nc(C)oc2NCc2ccccc2)cc1 | x | -13 | x | x | 1 | x | x | x
CCc1cc(=O)oc2cc(C)cc(OC(C)C(=O)NCc3ccccn3)c12 (stereo unspecified) | -2 | -6 | 50* | 0 | 1 | 0 | 66* | 48*
C#CCN1[C@@H]2CCN(C2)c2cc(Br)ccc2S1(=O)=O | 12 | x | -3 | 0 | x | x | x | x
O=C(COc1ccc2c(-c3ccccc3)cc(=O)oc2c1)NC(Cc1c[nH]c2ccccc12)C(=O)O (stereo unspecified) | 10 | -3 | 0 | i | -1 | x | x | x
COc1ccc(-c2nc(C#N)c(NCCc3ccccc3)o2)cc1 | 13 | 9 | 80* | i | 1 | -1 | 37* | 26*
O=c1oc2cccnc2n1CCS(=O)(=O)c1ccc(F)cc1 | 8 | -4 | 39* | 0 | 1 | -1 | 4 | 1
